BJeLR viability – BJeLR cell viability loss. inhibition, % (test concentration not listed). BJeLR (HRASV12) viability, CellTiter-Glo ATP luminescence, 48 h. 300,000 compounds, 0.17% hits; in the data active = inhibition above about 50%
SSB-PriA inh – inhibitors of Klebsiella pneumoniae PriA binding to SSB C-terminal tail; AlphaScreen SSBct-PriA binding, biotinylated peptide; inhibition, % at 33 µM; 430,000 compounds, 0.6% hits; in the data active = inhibition mostly above about 37%, no sharp cut-off; inactive = mostly below about 20%;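 also: plate controls were negative control peptide for no effect and reference peptide for full effect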
PfHsp40 rescue – restores yeast growth despite PfHsp40 toxicity; growth rescue, % at 12.5 µM; S. cerevisiae expressing PfHsp40, growth rescue, ATP luminescence; 340,000 compounds, 0.68% hits; AID 504582; in the data active = growth rescue above about 28%, passing the limit was not always enough;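 also: yeast W303a lacking pdr1 and pdr3 grown in galactose medium; growth measured after three days at 30 °C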
Y pestis TopoI – Y. pestis Topo-I inhibition via cleavage products. Y. pestis Topo-I cleavage product accumulation, plate reader. activity, % at 10 µM. 360,000 compounds, 0.064% hits. AID 504884; in the data active = activity above about 50%, passing the limit was not always enough
PrPC surface inh – reduces human prion protein on the cell surface; P04156; cell surface PrPC, TR-FRET read-out; inhibition, % at 13.8 µM; 370,000 compounds, 0.43% hits; in the data active = inhibition above about 24%; also: 0% = median of the test wells and 100% = reference compound wells
PrP UTR inh – suppresses PrP 5' UTR mRNA reporter expression | AID 488862 | cell-based PrP 5' UTR mRNA reporter, plate reader | inhibition, % (concentration not given with the values) | 340,000 compounds, 0.35% hits; in the data active = inhibition above about 52%; also: 0 = median of the neutral control wells
PrPC TRFRET cf – confirmation of inhibitors of cell surface human prion protein | shares compounds with PrPC surface inh | cell surface PrPC level, TR-FRET | inhibition, % at 13.8 µM | 1,500 compounds, 65% hits | AID 743200; in the data active = inhibition above about 25%
LD9 tox – LD9 cell cytotoxicity, PrPc inhibitor counter-screen | LD9 cells cytotoxicity, luminescence viability | AID 743201 | 1,500 compounds, 29% hits | inhibition, % at 13.8 µM | shares compounds with PrPC surface inh; in the data active = inhibition above about 9.5%
Active calls of the source: *. In the library only some 1.7% were active in any assay of this set; here they are far more common.

Cc1nc(N(C)C)nc(C)c1NS(=O)(=O)N(C)C was read as SSB-PriA inh -2.
For COc1ccc(-n2c(=S)[nH]c3sc(-c4ccccc4)cc3c2=O)c(OC)c1 the results were BJeLR viability 7, SSB-PriA inh -7, PfHsp40 rescue -1, Y pestis TopoI -2, PrPC surface inh 3 and PrP UTR inh -3.
`CC(C)CSc1nnc2c3ccccc3n(C)c2n1` gave BJeLR viability -4, SSB-PriA inh -16, PfHsp40 rescue 21, Y pestis TopoI -10, PrPC surface inh 58*, PrP UTR inh -65, PrPC TRFRET cf 66* and LD9 tox -3.
`CC[C@H](C)[C@@H]1NC(=O)CNC(=O)c2csc(n2)[C@H](C(C)(C)O)OC(=O)C(C)(C)[C@H](CCCC(C)(Cl)Cl)OC(=O)c2csc1n2` gave PrPC surface inh 34*, PrPC TRFRET cf 26* and LD9 tox 9.
For O=C(N/N=C/c1ccc(O)cc1O)c1ccc(CN2C(=O)c3cccc4cccc2c34)cc1 the results were BJeLR viability 14, PfHsp40 rescue 16, Y pestis TopoI -10, PrPC surface inh 31*, PrP UTR inh 22, PrPC TRFRET cf 29* and LD9 tox 19*.
Screening CC(C)(C)c1ccc(OCCC(=O)Nc2cccc(S(=O)(=O)N3CCCCC3)c2)cc1 returned BJeLR viability 2, SSB-PriA inh -7, PfHsp40 rescue 1, Y pestis TopoI 20, PrPC surface inh 24*, PrP UTR inh 0, PrPC TRFRET cf 20 and LD9 tox -1.
Screening Cc1cc(CN2CCC(CNC(=O)c3cccn(C)c3=O)CC2)c(C)o1 returned SSB-PriA inh -11.
For CCc1ccc2nc3c(c(C(=O)O)c2c1)CCC3 the results were BJeLR viability 4, SSB-PriA inh -3, PfHsp40 rescue 1, Y pestis TopoI 4, PrPC surface inh -6 and PrP UTR inh -27.
`CCOc1ccc(NC(=O)C2CCCN2/C=C/C(=O)C(F)(F)F)cc1` (stereo not given) gave SSB-PriA inh -16.
Screening O=[N+]([O-])c1ccc(N2CCCCC2)cc1N1CCOCC1 returned BJeLR viability -1, SSB-PriA inh 27, PfHsp40 rescue -1, Y pestis TopoI 5, PrPC surface inh -18 and PrP UTR inh -3.
For COc1ccc2cc(C(=O)N(C)CC(=O)Nc3ccccc3Br)ccc2c1 the results were SSB-PriA inh 7, PfHsp40 rescue -1, Y pestis TopoI 32, PrPC surface inh 31*, PrP UTR inh -53, PrPC TRFRET cf 44* and LD9 tox -6.
Screening COc1ccc2nc3cc(Cl)ccc3c(Nc3cc(CN4CCCC4)c(O)c(CN4CCCC4)c3)c2n1 returned BJeLR viability 18, Y pestis TopoI -54, PrPC surface inh 45*, PrPC TRFRET cf 42* and LD9 tox 37*.
For CCc1ccc(S(=O)(=O)N=C2C=C(Nc3cccc(C(=O)O)c3)C(=O)c3ccccc32)cc1 the results were SSB-PriA inh -8.
For S=C(NC1CC1)N1CCN(c2ccc(Cl)cc2)CC1 the results were BJeLR viability -2, SSB-PriA inh 0, PfHsp40 rescue 4, Y pestis TopoI -2, PrPC surface inh 6 and PrP UTR inh -9.
Screening CCc1ccccc1NC(=O)C1CCCN(S(=O)(=O)c2ccc3c(c2)CC(C)N3C(C)=O)C1 (stereo not given) returned BJeLR viability 10, SSB-PriA inh -12, PfHsp40 rescue -1, Y pestis TopoI 21, PrPC surface inh 31*, PrP UTR inh -26, PrPC TRFRET cf 16 and LD9 tox -3.
For Cc1c(C(=O)C(N)=O)c2ccccc2n1C the results were SSB-PriA inh -5.
For CCc1cccc(CC)c1NC(=O)CO/N=C(\C)c1cccs1 the results were BJeLR viability -4, PfHsp40 rescue 2, Y pestis TopoI 10, PrPC surface inh 35*, PrP UTR inh 1, PrPC TRFRET cf 30* and LD9 tox -6.
Cc1ccc(S(=O)(=O)NC(N)=NCCc2ccccc2)cc1 was read as SSB-PriA inh 6.
For CCc1nc(SCC(=O)N2c3ccccc3Sc3ccccc32)c2ccccc2n1 the results were BJeLR viability 2, SSB-PriA inh -11, PfHsp40 rescue 0, Y pestis TopoI 5, PrPC surface inh 46*, PrP UTR inh -24, PrPC TRFRET cf 89* and LD9 tox -8.
Screening CC[C@@]1(C(=O)OC)N[C@H](CN(C)C(=O)Nc2ccc(C)cc2)[C@@H]2C(=O)N(Cc3ccccc3)C(=O)[C@@H]21 returned SSB-PriA inh -4, PfHsp40 rescue -1, Y pestis TopoI 6, PrPC surface inh -1 and PrP UTR inh -27.
`COc1ccccc1NC(=O)c1ccc(NS(=O)(=O)c2cc(C)ccc2C)cc1` gave SSB-PriA inh -15.
CC(Sc1ccc2ccccc2n1)C(=O)O (stereo not given) was read as BJeLR viability 0, SSB-PriA inh -2, PfHsp40 rescue 2, Y pestis TopoI -5, PrPC surface inh 115*, PrP UTR inh -7, PrPC TRFRET cf 123* and LD9 tox -5.
O=C(NCCc1ccccn1)c1ccc(OC2CCN(CCc3ccccc3)CC2)cc1 was read as BJeLR viability 8, SSB-PriA inh -5, PfHsp40 rescue 1, Y pestis TopoI 16, PrPC surface inh 45*, PrP UTR inh -64, PrPC TRFRET cf -1 and LD9 tox 7.
CN(C)S(=O)(=O)Oc1cccc(C(=O)Nc2ccc(Cl)cc2)c1 was read as BJeLR viability 6, SSB-PriA inh -30, PfHsp40 rescue 353*, Y pestis TopoI 4, PrPC surface inh 27*, PrP UTR inh -124, PrPC TRFRET cf 29* and LD9 tox 12*.
CC(O)(CNC(=O)CCc1ccccc1F)c1cc2ccccc2s1 (stereo not given) was read as SSB-PriA inh -12.
Screening O=C(NC1CCCCCCC1)c1cc(COc2ccc3ncccc3c2)on1 returned BJeLR viability 23, SSB-PriA inh 2, PfHsp40 rescue 2, Y pestis TopoI 27, PrPC surface inh 28*, PrP UTR inh -21, PrPC TRFRET cf 19 and LD9 tox 18*.
For O=C1[C@H]2[C@@H](c3ccccc3)N[C@]3(CCCN(Cc4ccc(Cl)cc4)C3=O)[C@H]2C(=O)N1Cc1ccccc1 the results were Y pestis TopoI 9, PrPC surface inh 27*, PrPC TRFRET cf 3 and LD9 tox -10.
`Cn1ccnc1SCC(=O)Nc1ccc(SC(F)F)cc1` gave SSB-PriA inh 12, PfHsp40 rescue 0, Y pestis TopoI 5, PrPC surface inh -2 and PrP UTR inh -36.

High-throughput results from PubChem BioAssay.
